Source: the supplement of paper PMC11732987, “Enantioselective OTUD7B fragment discovery through chemoproteomics screening and high-throughput optimisation” (Communications Chemistry, 2025)

Experiments:
Experiment in all cases: log2 ratio of Biotin-Ahx-Ub-VS probe labelling (fragment/DMSO); higher = less target engagement (more negative = stronger competition), active = hit call of the paper (q ≤ 0.05, log2 ratio ≤ -1)
Conditions in all cases: compound concentration: 200 uM; treatment time: 3 h
USP19 = molecular target: T1, USP19 (UniProt O94966)
T1 sequence (whole entry): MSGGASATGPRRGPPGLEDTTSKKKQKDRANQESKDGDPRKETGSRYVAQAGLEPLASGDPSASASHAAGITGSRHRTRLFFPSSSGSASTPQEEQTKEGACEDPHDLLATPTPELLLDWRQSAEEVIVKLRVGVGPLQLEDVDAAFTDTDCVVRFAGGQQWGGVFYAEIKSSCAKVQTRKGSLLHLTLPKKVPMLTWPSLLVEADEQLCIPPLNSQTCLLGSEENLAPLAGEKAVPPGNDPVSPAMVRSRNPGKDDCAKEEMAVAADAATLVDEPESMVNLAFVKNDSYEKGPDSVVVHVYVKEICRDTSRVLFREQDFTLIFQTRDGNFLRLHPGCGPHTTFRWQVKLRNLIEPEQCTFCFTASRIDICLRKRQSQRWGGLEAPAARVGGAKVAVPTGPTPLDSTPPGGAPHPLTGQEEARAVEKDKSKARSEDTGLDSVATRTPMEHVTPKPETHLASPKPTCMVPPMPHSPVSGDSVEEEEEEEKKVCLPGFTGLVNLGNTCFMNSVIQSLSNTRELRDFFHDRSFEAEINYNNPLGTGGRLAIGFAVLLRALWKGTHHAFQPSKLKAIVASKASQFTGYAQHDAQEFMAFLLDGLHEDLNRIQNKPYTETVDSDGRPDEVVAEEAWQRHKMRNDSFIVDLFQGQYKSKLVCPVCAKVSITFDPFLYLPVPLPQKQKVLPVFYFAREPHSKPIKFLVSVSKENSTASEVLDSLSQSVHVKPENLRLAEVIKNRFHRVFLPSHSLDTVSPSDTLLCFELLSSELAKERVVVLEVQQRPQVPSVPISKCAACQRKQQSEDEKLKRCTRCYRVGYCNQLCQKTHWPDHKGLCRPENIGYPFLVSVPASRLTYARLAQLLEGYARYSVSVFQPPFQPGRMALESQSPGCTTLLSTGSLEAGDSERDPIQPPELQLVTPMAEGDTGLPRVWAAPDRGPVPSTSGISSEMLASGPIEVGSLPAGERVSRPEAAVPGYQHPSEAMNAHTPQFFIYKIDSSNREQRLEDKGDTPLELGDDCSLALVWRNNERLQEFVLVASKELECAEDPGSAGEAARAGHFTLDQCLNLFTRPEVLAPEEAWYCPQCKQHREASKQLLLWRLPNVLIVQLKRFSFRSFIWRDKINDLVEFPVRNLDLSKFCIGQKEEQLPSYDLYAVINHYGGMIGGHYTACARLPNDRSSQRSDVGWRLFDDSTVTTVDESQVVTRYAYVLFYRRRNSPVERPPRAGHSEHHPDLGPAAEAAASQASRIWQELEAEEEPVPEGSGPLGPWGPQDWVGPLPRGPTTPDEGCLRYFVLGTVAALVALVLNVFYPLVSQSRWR
Method in brief: (§1)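 The table lists average log2 ratios of fragment over vehicle, from an unpaired t-test on global-median-normalised Spectronaut label-free quantities. Proteins with ≥2 unique peptides were used. Samples were HEK293T lysate (495 µg) treated in triplicate with fragment at 200 µM or vehicle for 3 h, then with Biotin-Ahx-Ub-VS (0.5 µM final) for 1 h, with labelled DUBs NeutrAvidin-enriched and run by diaPASEF LC-MS/MS.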

USP22 = molecular target: T2, USP22 (UniProt Q9UPT9)
T2 sequence (whole entry): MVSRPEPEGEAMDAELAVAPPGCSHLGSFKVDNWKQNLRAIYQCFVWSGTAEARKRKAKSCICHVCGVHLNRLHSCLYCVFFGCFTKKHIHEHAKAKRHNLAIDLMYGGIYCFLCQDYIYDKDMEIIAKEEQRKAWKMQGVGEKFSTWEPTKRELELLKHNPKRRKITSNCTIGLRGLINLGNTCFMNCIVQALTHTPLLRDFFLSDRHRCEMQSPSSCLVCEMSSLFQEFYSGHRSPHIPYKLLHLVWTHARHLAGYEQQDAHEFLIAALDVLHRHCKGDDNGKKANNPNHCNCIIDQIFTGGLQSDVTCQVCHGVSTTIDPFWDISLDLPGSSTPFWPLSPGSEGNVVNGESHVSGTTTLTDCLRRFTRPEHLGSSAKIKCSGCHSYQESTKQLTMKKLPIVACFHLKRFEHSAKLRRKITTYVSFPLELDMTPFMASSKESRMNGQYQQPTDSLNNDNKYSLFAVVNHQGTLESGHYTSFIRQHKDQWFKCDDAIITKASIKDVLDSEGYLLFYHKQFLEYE
Method in brief: as §1

USP24 = USP24 (UniProt Q9UPU5)
Method in brief: as §1

USP25 = molecular target: T3, USP25 (UniProt Q9UHP3)
T3 sequence (whole entry): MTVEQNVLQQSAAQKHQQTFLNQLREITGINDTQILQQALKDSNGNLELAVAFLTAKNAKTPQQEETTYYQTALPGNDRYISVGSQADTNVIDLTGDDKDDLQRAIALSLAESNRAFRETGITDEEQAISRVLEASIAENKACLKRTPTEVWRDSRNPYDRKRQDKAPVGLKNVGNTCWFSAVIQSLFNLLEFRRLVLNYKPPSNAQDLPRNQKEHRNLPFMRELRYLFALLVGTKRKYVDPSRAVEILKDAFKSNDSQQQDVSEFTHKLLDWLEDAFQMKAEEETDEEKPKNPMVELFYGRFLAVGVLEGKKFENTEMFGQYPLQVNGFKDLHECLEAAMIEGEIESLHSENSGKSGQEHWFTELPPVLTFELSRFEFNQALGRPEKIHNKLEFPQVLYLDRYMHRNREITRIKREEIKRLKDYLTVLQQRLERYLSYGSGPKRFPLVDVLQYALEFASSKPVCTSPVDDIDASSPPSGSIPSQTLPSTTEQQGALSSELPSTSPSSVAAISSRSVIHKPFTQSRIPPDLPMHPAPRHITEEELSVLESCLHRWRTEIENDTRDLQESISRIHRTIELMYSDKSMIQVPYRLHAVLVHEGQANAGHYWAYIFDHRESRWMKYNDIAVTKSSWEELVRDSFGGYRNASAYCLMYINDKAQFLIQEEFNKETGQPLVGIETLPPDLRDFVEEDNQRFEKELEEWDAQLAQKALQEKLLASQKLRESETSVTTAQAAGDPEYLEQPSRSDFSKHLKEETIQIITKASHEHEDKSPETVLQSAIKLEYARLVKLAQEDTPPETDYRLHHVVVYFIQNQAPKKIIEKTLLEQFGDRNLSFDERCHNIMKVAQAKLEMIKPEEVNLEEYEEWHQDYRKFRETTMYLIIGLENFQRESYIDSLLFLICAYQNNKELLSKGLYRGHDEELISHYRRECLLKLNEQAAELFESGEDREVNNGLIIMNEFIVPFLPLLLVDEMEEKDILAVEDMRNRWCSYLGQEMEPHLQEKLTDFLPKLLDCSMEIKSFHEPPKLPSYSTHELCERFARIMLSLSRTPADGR
Method in brief: as §1

USP28 = molecular target: T4, USP28 (UniProt Q96RU2)
T4 sequence (whole entry): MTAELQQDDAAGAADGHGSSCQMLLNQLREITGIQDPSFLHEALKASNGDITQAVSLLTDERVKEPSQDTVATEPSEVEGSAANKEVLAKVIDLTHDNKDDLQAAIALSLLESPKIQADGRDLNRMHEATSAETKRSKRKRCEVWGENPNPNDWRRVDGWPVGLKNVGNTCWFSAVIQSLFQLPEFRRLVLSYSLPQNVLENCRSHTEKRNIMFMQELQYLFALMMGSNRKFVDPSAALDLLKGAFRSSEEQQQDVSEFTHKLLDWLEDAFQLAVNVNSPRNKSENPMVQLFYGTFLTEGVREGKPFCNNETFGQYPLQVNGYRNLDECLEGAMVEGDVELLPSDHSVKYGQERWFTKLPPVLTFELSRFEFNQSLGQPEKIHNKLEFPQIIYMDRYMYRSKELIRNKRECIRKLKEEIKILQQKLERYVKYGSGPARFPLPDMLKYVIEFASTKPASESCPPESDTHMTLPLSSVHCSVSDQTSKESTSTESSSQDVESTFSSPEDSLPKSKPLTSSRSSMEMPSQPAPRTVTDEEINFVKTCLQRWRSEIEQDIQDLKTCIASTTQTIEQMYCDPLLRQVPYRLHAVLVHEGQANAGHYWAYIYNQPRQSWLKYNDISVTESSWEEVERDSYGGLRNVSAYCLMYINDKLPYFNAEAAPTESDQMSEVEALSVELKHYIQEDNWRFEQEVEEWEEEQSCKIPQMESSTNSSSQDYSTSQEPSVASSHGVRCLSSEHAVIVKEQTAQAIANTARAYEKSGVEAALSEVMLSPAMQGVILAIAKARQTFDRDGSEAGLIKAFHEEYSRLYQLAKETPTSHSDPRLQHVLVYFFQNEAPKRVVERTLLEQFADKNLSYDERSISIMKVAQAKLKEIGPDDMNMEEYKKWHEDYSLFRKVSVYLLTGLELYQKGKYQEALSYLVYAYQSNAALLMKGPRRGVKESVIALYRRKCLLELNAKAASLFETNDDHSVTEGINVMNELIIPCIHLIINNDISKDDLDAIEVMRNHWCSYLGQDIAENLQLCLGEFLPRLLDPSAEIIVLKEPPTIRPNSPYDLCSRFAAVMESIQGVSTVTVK
Method in brief: as §1

Measured: log2 ratio of Biotin-Ahx-Ub-VS probe labelling

Chain of USP24 (Q9UPU5 whole entry): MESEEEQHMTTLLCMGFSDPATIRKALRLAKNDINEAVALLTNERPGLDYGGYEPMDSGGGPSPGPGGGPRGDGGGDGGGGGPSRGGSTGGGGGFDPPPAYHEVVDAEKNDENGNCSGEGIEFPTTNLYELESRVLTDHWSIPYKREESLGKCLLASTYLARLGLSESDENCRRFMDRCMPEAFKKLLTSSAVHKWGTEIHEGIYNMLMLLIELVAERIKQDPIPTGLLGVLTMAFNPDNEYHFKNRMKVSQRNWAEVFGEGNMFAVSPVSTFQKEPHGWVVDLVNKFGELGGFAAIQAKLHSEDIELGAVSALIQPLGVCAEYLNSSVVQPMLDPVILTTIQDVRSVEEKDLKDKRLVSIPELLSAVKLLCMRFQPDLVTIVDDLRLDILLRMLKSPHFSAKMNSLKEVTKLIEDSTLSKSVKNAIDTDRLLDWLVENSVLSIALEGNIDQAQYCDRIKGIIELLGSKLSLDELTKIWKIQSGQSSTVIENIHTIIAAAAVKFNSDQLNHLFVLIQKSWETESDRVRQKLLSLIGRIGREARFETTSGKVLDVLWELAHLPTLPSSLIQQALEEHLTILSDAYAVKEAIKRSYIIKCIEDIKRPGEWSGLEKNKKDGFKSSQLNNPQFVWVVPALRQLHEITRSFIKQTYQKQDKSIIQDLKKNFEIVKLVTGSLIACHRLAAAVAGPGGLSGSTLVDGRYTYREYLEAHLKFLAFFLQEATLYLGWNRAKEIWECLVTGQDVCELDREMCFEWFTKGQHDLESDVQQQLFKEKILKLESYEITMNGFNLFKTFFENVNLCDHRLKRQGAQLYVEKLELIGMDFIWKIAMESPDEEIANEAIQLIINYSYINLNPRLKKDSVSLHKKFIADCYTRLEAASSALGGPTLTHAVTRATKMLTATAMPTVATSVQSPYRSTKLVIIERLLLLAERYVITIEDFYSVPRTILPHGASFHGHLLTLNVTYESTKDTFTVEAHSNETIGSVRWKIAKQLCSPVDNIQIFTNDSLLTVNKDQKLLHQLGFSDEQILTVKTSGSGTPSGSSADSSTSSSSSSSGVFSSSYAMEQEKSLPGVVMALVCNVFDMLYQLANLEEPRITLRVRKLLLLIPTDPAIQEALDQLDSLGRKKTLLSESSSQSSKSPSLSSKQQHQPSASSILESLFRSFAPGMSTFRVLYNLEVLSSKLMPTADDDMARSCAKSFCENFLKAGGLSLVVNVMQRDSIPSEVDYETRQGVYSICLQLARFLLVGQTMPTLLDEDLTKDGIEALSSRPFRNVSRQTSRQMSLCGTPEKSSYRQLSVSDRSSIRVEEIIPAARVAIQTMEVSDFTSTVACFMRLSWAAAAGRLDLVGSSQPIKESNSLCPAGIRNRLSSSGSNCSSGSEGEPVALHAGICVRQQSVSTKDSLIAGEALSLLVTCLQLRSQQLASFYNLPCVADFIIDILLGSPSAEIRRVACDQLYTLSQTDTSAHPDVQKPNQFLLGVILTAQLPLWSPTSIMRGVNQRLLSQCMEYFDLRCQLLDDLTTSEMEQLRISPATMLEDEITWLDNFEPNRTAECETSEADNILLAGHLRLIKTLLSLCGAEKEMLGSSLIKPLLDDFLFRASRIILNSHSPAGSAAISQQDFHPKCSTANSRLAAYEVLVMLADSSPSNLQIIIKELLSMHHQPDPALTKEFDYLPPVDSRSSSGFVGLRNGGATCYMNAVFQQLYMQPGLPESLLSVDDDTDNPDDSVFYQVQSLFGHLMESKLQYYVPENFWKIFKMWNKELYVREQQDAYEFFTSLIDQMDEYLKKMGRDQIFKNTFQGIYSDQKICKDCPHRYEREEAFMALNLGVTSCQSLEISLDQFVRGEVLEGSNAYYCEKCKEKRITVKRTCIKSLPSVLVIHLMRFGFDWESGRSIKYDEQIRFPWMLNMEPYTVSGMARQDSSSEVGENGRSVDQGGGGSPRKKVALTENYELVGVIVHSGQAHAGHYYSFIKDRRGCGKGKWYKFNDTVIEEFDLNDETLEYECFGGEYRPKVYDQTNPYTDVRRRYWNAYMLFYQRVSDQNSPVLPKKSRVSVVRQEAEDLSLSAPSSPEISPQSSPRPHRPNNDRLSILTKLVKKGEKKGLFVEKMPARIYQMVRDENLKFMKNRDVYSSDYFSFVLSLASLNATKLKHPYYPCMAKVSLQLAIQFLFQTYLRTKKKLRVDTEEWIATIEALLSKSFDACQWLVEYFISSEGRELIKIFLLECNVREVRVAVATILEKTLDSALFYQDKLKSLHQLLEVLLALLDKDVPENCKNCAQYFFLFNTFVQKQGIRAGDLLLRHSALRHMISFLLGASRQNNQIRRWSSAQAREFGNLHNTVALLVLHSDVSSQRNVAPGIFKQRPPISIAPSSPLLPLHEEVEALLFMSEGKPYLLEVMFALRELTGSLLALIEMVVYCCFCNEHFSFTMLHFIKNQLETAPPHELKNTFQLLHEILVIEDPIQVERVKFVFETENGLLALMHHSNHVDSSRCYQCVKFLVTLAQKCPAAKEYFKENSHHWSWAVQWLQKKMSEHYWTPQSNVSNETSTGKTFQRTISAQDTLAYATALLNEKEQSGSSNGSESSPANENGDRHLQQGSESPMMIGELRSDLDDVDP

N#Cc1ccc(CNC(=O)CCl)cc1
inactive: USP19 -0.0911 | USP22 0.193 | USP24 -0.183 | USP25 -0.413 | USP28 -0.49
